Compound activity as filed in PubChem.
ALDH1A1 inh = blocks purified human ALDH1A1 activity | Potency, µM (top dose mostly 75.3 µM), for the others: at the highest dose activity, negative = inhibition, most hits filed as inhibitors | hit rate 7.3% among 220,000 | P00352 | AID 1030 | Purified ALDH1A1, NADH fluorescence, propionaldehyde substrate;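 further: potency means the concentration at half of the fitted maximal effect; plate controls were no enzyme wells and a reference inhibitor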
Target sequence (P00352 whole entry, looked up): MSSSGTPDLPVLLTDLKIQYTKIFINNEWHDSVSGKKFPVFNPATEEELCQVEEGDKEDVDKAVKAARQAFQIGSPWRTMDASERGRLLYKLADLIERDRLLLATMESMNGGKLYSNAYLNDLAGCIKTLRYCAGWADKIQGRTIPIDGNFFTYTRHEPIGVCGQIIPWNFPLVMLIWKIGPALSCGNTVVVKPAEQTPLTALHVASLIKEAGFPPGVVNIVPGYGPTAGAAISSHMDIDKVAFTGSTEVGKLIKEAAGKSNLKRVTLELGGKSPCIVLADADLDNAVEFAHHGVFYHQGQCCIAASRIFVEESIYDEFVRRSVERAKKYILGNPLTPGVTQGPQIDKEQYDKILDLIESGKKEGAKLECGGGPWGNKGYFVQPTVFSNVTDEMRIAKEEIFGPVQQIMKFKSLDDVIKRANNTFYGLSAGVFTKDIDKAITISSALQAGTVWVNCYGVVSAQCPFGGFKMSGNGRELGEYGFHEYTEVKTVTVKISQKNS
IMPase Li cell = membrane-permeable IMPase blocker, potentiated with lithium; hit rate 0.35% among 210,000; CHO-M1 cells, IP1 TR-FRET (IP-One), carbachol + lithium; Potency, µM (titrated, usually from 59.4 µM), for the others: at the top dose activity, negative = IMPase inhibition, actives largely listed as inhibitors; AID 1457; active means well fitted curve in the direction sought with a large enough effect; inconclusive means small, poorly fitted or top-dose-only effect, or another doubt; inactive means no such curve, though single readings can be large; an effect the other way counts as inactive or inconclusive;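 further: IP1 builds up when IMPase is blocked and the TR-FRET signal falls; potency means the concentration at half of the fitted maximal effect; plate controls were basal vehicle for no effect and high inhibitor control for full effect; nearly all actives have a fitted effect of over 50% in size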
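Steps: plate 2000 CHO-M1 cells per well and culture 16–30 h; add compound and lithium; incubate 30 min, 37C; add d2-IP1 tracer and Eu cryptate anti-IP1 antibody in lysis buffer; read after 10 min at room temperature.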
NPSR antagonist = blocks cAMP signaling of the human neuropeptide S receptor; Q6W5P4; CHO-NPSR cells, cAMP TR-FRET, antagonist mode; Potency, µM (highest dose often 38.3 µM), for inactives: at the top dose activity change, negative = inhibition, actives largely listed as inhibitors; hit rate 1% among 220,000; AID 1461; active means well fitted curve in the direction sought with a large enough effect; inconclusive means small, poorly fitted or top-dose-only effect, or another doubt; inactive means no such curve, though single readings can be large; an effect the other way counts as inactive or inconclusive; further: potency means the concentration at half of the fitted maximal effect; nearly all actives have a fitted effect of over 50% in size
PNC assembly inh = blocks assembly of the perinucleolar compartment. PC3M PTB-GFP, PNC prevalence imaging, 16 h; hits give low values. activity change (PNC), negative = inhibition, % at 10 µM. hit rate 3.1% among 140,000;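 active means readout at or below -70, meaning at least 70% loss of cells showing the perinucleolar compartment, a nuclear body marking cancer cells; inconclusive means readout between -30 and a set limit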;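 further: plate controls were DMSO wells for no effect and camptothecin positive control wells for full effect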
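Read-out is percentage of cells bearing a perinucleolar compartment, from automated 20x imaging of fixed, Hoechst-stained PC3M PTB-GFP cells. Cells were seeded 4 h, then exposed 16 h to compound (23 nl of library stock) in duplicate plates.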
HPGD block = inhibitors of human 15-hydroxyprostaglandin dehydrogenase (HPGD); P15428; Potency, µM, for the others: at the highest dose activity change, negative = inhibition, actives largely listed as inhibitors; purified HPGD, NADH fluorescence kinetic, PGE2 substrate; hit rate 4.3% among 150,000; AID 894; further: potency means the concentration at half of the fitted maximal effect
Target sequence (P15428 whole entry, looked up): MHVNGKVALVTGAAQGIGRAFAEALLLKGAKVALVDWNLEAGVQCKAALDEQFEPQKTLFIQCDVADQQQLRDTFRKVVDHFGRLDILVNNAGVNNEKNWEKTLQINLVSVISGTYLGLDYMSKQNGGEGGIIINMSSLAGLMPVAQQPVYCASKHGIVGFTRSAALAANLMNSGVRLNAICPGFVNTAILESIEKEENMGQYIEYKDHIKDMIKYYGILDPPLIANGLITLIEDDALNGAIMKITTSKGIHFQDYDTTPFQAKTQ
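NADH formation kinetics: reaction with 30 uM PGE2 and 1 mM NAD+ (final), 20 nM enzyme, Tris-HCl pH 8 with Tween 20, after 15 min compound preincubation at room temperature. Fluorescence change, last versus first of five reads.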
IMPase inh = IMPase inhibition in cells; CHO-M1 cells, IP1 accumulation, HTRF TR-FRET ratio; inhibition (IP1 accumulation), % at 46.1 µM; 120,000 tested, under 10 active; AID 901; active means well fitted curve in the direction sought with a large enough effect in the signal ratio, not every such curve was filed as active; inconclusive means small, poorly fitted or top-dose-only effect, or a change in a side signal; inactive means no such curve, though single readings can be large or run the other way; the % refers to the signal ratio;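 further: cells stimulated with carbachol in lithium chloride buffer; plate controls were DMSO basal wells for no effect and reference inhibitor wells for full effect; higher means more IMPase inhibition seen as more IP1 and lower FRET ratio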
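Cellular IMPase inhibition is scored as a rise in cytosolic IP1, detected by competitive TR-FRET between d2-labelled IP1 and a europium anti-IP1 antibody. M1-expressing CHO cells were stimulated with carbachol for 30 min at 37C, with lithium (50 mM LiCl) present in the buffer.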
* = called active by the depositor; [ ] = dose if it differs, or a comment. Hits are enriched below; roughly 11% of the tested compounds scored in any of these assays. Unless noted, the call rests on the fitted dose curve; in most records, active means well fitted inhibition curve with a large enough effect (not every such curve was filed as active); inconclusive means small, poorly fitted or top-dose-only effect, or another doubt; inactive means no such curve, though single readings can be large or run the other way. Unless noted, on the % scale 0 is the no-effect control and ±100 the full control effect.

For O=C(c1ccccc1)c1ccc(C(=O)N2CCOCC2)cc1 the results were ALDH1A1 inh -4%, IMPase Li cell -5%[38.3 µM], NPSR antagonist 9%[7.67 µM], PNC assembly inh -29, HPGD block 7.9µM* and IMPase inh -1.
Screening c1ccc(-c2cnc(CSc3nnc4ccccn34)o2)cc1 returned ALDH1A1 inh inconclusive, IMPase Li cell 21%[38.3 µM], NPSR antagonist -3%[46.1 µM], PNC assembly inh -24, HPGD block -14% and IMPase inh -3.
Screening COc1ccc(CCN2C(=O)CC(Cc3ccc(Br)cc3)C2=O)cc1OC (stereo not given) returned ALDH1A1 inh 5%, IMPase Li cell 9%, NPSR antagonist 0%, PNC assembly inh 9 and HPGD block -1%.
For Cc1ccc(C2CC(=O)C=C(Nc3ccc(Cl)cc3)C2)cc1 (stereo not given) the results were ALDH1A1 inh -3%, IMPase Li cell 0%, NPSR antagonist -13%, PNC assembly inh 29, HPGD block -19% and IMPase inh -3.
For O=C(NCc1n[nH]c(=S)n1-c1ccccc1)c1ccc(S(=O)(=O)N2CCCCC2)cc1 the results were ALDH1A1 inh 11µM*, IMPase Li cell -3% and NPSR antagonist 24%.
`Cc1nc(N2CCN(C(=O)c3ccco3)CC2)c2c3c(sc2n1)CCCC3` gave ALDH1A1 inh 40µM*, IMPase Li cell 13%, NPSR antagonist -59%, PNC assembly inh 71, HPGD block 16µM* and IMPase inh 13.
For COc1ccc(CCCc2nnc(SCC(=O)NN)o2)cc1 the results were ALDH1A1 inh 7.9µM*, IMPase Li cell -7% and NPSR antagonist 21%.
For COc1cccc(C(=O)Nc2nc3c(s2)CN(C)CC3)c1 the results were ALDH1A1 inh -3%, IMPase Li cell -15%[38.3 µM], NPSR antagonist -7%[46.1 µM], PNC assembly inh 6, HPGD block inconclusive and IMPase inh -4.
For Cc1cccc(Cn2cnc3c(nnn3Cc3ccc(F)cc3)c2=O)c1 the results were ALDH1A1 inh 5%, IMPase Li cell 10%[38.3 µM], NPSR antagonist -27%[46.1 µM], PNC assembly inh 58, HPGD block 14µM* and IMPase inh 8.
`O=C(NNc1cc(Cl)ccc1Cl)c1cccs1` gave ALDH1A1 inh 1.9µM* and NPSR antagonist -5%.
For COc1ccc(Nc2cc(C(=O)NCCCN3CCN(C)CC3)c3ccccc3n2)cc1OC the results were ALDH1A1 inh inconclusive, IMPase Li cell 9%[38.3 µM], NPSR antagonist 3%[46.1 µM], PNC assembly inh inconclusive, HPGD block inconclusive and IMPase inh -1.
COc1ccc(/C=N/NC(=O)c2ccc(Cn3cc([N+](=O)[O-])cn3)o2)c(OC)c1C was read as ALDH1A1 inh 14%, IMPase Li cell 1%[38.3 µM], NPSR antagonist -6%[46.1 µM], PNC assembly inh 34, HPGD block -6% and IMPase inh -3.
`Oc1c(Cl)cc(Cl)c2c1NCCC2` gave ALDH1A1 inh 5µM*, IMPase Li cell -3%, NPSR antagonist 3%[46.1 µM], PNC assembly inh 17, HPGD block -10% and IMPase inh 17.
For CCOc1ccc(Nc2n[nH]c(=S)s2)cc1 the results were ALDH1A1 inh 1.3µM*, NPSR antagonist -23%[46.1 µM], PNC assembly inh 0 and IMPase inh 9.
`COc1ccc(CN2C(=O)/C(=C/c3ccc(-c4ccc(Cl)c(C(=O)O)c4)o3)SC2=S)cc1` gave ALDH1A1 inh inconclusive, IMPase Li cell 13% and NPSR antagonist 6.3µM*.
Screening CN(C)S(=O)(=O)c1ccc(NC(=O)c2cc(-c3cccs3)nc3ccccc23)cc1 returned ALDH1A1 inh inconclusive, IMPase Li cell -1%, NPSR antagonist 6%, PNC assembly inh 0 and HPGD block inconclusive.
`CCN(CC)c1ccc(/C=C(\C#N)C(=O)c2ccc(Br)cc2)cc1` gave ALDH1A1 inh 11µM*, IMPase Li cell 0%, NPSR antagonist -28%, PNC assembly inh -20 and HPGD block -12%.
For NC(=O)N/N=C/c1cc(Br)ccc1OCC(=O)NCc1ccccc1 the results were ALDH1A1 inh 2%, IMPase Li cell 34%, NPSR antagonist 5%, PNC assembly inh 26 and HPGD block inconclusive.
Screening N#CC(c1ccc(Cl)cc1)c1ccc(Cl)nn1 (stereo not given) returned ALDH1A1 inh 6.3µM*, IMPase Li cell -8%[38.3 µM], NPSR antagonist -14%[46.1 µM], PNC assembly inh 40, HPGD block -18% and IMPase inh 12.
Cc1sc2ncnc(NCC3CCCO3)c2c1C (stereo not given) was read as ALDH1A1 inh -12%, IMPase Li cell 6%[38.3 µM], NPSR antagonist -2%[46.1 µM], PNC assembly inh 33, HPGD block -15% and IMPase inh -13.
COc1cccc(CN2CCSCC2)c1 was read as ALDH1A1 inh inconclusive, IMPase Li cell -13%[38.3 µM], NPSR antagonist 0%[46.1 µM], PNC assembly inh -22, HPGD block -8% and IMPase inh -3.
`CC(=O)N1CCN(C(=O)CCc2nc3ccccc3c(=O)[nH]2)CC1` gave ALDH1A1 inh -1%, IMPase Li cell 23%[38.3 µM], NPSR antagonist -10%[46.1 µM], PNC assembly inh 22, HPGD block -9% and IMPase inh 5.
Screening CN(C)c1nc(SCCOC(=O)COc2ccc(Cl)cc2Cl)nc(N(C)C)n1 returned ALDH1A1 inh 5%, IMPase Li cell 0%[38.3 µM], NPSR antagonist 0%[46.1 µM], PNC assembly inh 29, HPGD block 16µM* and IMPase inh 3.
O=C(CN1CCSCC1)c1c[nH]c2ccccc12 was read as ALDH1A1 inh inconclusive, IMPase Li cell 18%[38.3 µM], NPSR antagonist -6%[46.1 µM], PNC assembly inh inconclusive, HPGD block -8% and IMPase inh -10.
Screening COc1cc(OC)cc(C(=O)NCC(=O)OCC(=O)N2c3ccccc3NC(=O)C2(C)C)c1 returned ALDH1A1 inh inconclusive, IMPase Li cell 1% and NPSR antagonist 7%.
For O=C(NCc1ccccn1)C1CCCN(S(=O)(=O)c2cccc3nsnc23)C1 (stereo not given) the results were ALDH1A1 inh -2%, IMPase Li cell 8%[38.3 µM], NPSR antagonist -6%[46.1 µM], PNC assembly inh 9, HPGD block -10% and IMPase inh 1.
Cc1sc(NC(=O)C2CC=CCC2C(=O)O)c(C(=O)OC(C)C)c1C (stereo not given) was read as ALDH1A1 inh 1%, IMPase Li cell -2%[38.3 µM], NPSR antagonist inconclusive, PNC assembly inh -5, HPGD block -13% and IMPase inh -4.
`CCOC(=O)/C(=C/c1ccccc1)NC(=O)c1ccco1` gave ALDH1A1 inh -7%, IMPase Li cell 8%, NPSR antagonist 23%, PNC assembly inh -81*, HPGD block -9% and IMPase inh inconclusive.
Screening Cc1cccn2cc(CNC(=O)C3CCCCC3)nc12 returned ALDH1A1 inh 2%, IMPase Li cell -2%, NPSR antagonist 3%[46.1 µM], PNC assembly inh -100*, HPGD block inconclusive and IMPase inh 6.
